# Bioassay records (PubChem)
# Hits are enriched below; roughly 18% of the tested compounds scored in any of these assays.
# TDP1 inh: inhibitors of human tyrosyl-DNA phosphodiesterase TDP1. Q9NUW8. recombinant TDP1, AlphaScreen DNA substrate cleavage. Potency, µM (titrated, usually from 130 µM), for inactives: top-dose activity change, negative = inhibition, actives largely listed as inhibitors. actives 0.28% (n = 350,000). AID 485290; note: potency is the fitted concentration of half-maximal effect; % is set by controls: 0 for no effect and ±100 for the full control effect; nearly all actives have a fitted effect of over 40% in size
# Target sequence (Q9NUW8 whole entry, looked up): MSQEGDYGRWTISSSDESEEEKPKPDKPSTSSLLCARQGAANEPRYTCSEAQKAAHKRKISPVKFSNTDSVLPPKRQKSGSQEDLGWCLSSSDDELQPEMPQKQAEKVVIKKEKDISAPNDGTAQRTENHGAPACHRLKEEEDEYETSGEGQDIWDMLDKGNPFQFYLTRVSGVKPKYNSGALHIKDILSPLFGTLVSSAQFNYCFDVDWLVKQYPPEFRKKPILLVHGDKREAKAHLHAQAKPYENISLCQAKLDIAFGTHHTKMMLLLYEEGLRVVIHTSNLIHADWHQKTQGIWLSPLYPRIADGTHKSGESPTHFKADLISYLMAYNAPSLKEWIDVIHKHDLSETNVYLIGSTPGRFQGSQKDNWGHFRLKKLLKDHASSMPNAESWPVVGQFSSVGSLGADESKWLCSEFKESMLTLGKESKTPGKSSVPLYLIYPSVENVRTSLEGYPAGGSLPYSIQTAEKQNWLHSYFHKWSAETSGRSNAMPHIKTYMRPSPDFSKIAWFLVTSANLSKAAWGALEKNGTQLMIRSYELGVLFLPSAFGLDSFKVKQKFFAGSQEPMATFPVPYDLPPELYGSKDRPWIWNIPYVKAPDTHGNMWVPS
#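 Compounds were preincubated with Tdp1 (1 nM final) for 15 min at room temperature before substrate (15 nM final) started a 5 min reaction; beads (10 ug/ml final) were then added for 10 min before AlphaScreen detection.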
# HepG2 viability: kills HepG2 cells in TGF-b inhibitor counter-screen | Potency, µM (series often up to 46.1 µM), without a hit: top-dose activity change, negative = cytotoxicity, hits mostly cytotoxic | AID 588856 | actives 0.76% (n = 410,000) | HepG2 CAGA-GFP viability, ATP luminescence, 18 h; note: potency is the fitted concentration of half-maximal effect
#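 HepG2 CAGA-GFP cells (1000/well, DMEM with 1% FBS) received compound, then TGF-beta at 500 pg/mL final, and were incubated 18 hours at 37 degrees C. Viability was read by CellTiter-Glo luminescence. Media-only wells were set as complete cell-killing and DMSO as no toxicity.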
# TDP1 cell noCPT: qHTS for Inhibitors of human tyrosyl-DNA phosphodiesterase 1 (TDP1): qHTS in cells in absence of CPT | DT40 Tdp1-/- hTDP1 cells, no CPT, ATP luminescence, 48 h | Potency, µM (top dose mostly 46.2 µM), for the others: at the highest dose activity change, negative = growth inhibition, usual class: inhibitors | actives 15% (n = 420,000); note: potency is the fitted concentration of half-maximal effect; % is set by controls: 0 for no effect and ±100 for the full control effect; nearly all actives have a fitted effect of over 55% in size
#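 Stably hTDP1-transfected Tdp1-null chicken DT40 cells were treated with library compounds minus camptothecin and grown for at least 48 hr at 37 °C, after which cellular ATP was quantified by luminescence.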
# TDP1 cell CPT: DT40-hTDP1 cell growth loss with CPT; actives 12% (n = 420,000); Potency, µM (highest dose often 46.2 µM), inactives show at the top dose activity change, negative = growth inhibition, usual class: inhibitors; chicken DT40 Tdp1-/-;hTDP1 cells + 20 nM CPT, ATP luminescence, 48 h; AID 686979; note: potency is the fitted concentration of half-maximal effect; % is set by controls: 0 for no effect and ±100 for the full control effect; nearly all actives have a fitted effect of over 55% in size
#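 Chicken DT40 Tdp1-/- cells complemented with human TDP1, 400 cells/well, exposed to compounds plus 20 nM camptothecin for at least 48 h at 37 C; viability read as ATP content by CellTiter-Glo luminescence.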
# IL1B secr inh: inflammasome signaling inhibition, IL-1 beta readout; THP-1 LPS/ATP IL-1B secretion, AlphaLISA, 16 h; stronger effect = lower value; activity change, % at 57.5 µM; actives 4.7% (n = 360,000); AID 743279; in the data active = activity change below about -50%; inconclusive = mostly about -30% to -49%; note: % is set by controls: 0 for no effect and ±100 for the full control effect
#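 THP-1 cells pretreated 1 hr with compounds (up to 57.5 uM final), then stimulated with LPS (250 ng/mL final) plus ATP (1.25 mM final); secreted IL-1B measured by AlphaLISA after 16 hr, decreased signal indicating inhibition.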
# TGFb inhibitor: TGF-b pathway inhibition | HepG2 CAGA-GFP TGF-b/SMAD3 reporter, GFP fluorescence, 18 h; TGF-beta stimulated, 500 pg/mL final | Potency, µM (series often up to 46.1 µM), for inactives: at the top dose activity, negative = inhibition, actives largely listed as inhibitors | actives 1.2% (n = 410,000); note: potency is the fitted concentration of half-maximal effect; % is set by controls: 0 for no effect and ±100 for the full control effect; nearly all actives have a fitted effect of over 65% in size
#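 HEPG2 CAGA-GFP cells (1000/well, DMEM with 1% FBS) were pre-incubated 2 h at 37 degrees C, given compound by pin tool, then stimulated with TGF-beta at 500 pg/mL final for 18 h before per-cell GFP fluorescence imaging.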
# An asterisk follows results filed as active; u = inconclusive; x = no result shown; [ ] = another dose, or the depositor's remark. Unless noted, calls come from the whole dose curve; as a rule, active = well fitted curve in the direction sought with a large enough effect; inconclusive = small, poorly fitted or top-dose-only effect, or another doubt; inactive = no such curve, though single readings can be large; an effect the other way counts as inactive or inconclusive.
SMILES,TDP1 inh,HepG2 viability,TDP1 cell noCPT,TDP1 cell CPT,IL1B secr inh,TGFb inhibitor
Cc1cccc(C)c1NC(=S)Nc1ccc(F)cc1,3%,-3%,-9%,0%,10,4%
NC(=O)c1ncn([C@@H]2O[C@H](CNCc3c(OCc4ccccc4F)ccc4ccccc34)[C@@H](O)[C@H]2O)n1,x,0%,-9%,6%,-19,15%
O=C(NCc1ccccc1)C1C(c2ccccc2)=Nc2ccccc2N1C(=O)c1ccncc1 (stereo unspecified),x,x,-14%,-9%,-14,x
O=C1c2ccccc2CCc2ccccc21,x,-8%,-1%,-1%,-9,-3%
O=C(NCc1ccncc1)c1cccc(S(=O)(=O)N2CCc3ccccc32)c1,3%,-36%,u,21µM*,-12,u
CC(C)CN(CC(C)C)CC(O)Cn1cc(/C=C/C(=O)c2ccccc2)c2ccccc21 (stereo unspecified),3%,-38%,4.6µM*,4.1µM*,x,-12%
CCOc1ccc(-n2ccnc2SCC(=O)Nc2cc(C)ccc2C)cc1,2%,-1%,u,u,x,15%
COc1ccc(-c2ccnc(-n3ncc(C(=O)NCc4cccnc4)c3C3CC3)n2)cc1F,x,x,16µM*,-9%[9.04 µM],x,x
CCN(CC)C(=O)C1CCN(Cc2ccc(OCc3ccccc3)cc2)CC1,x,-21%,-22%,-29%,-57*,0%
COc1ccc(OC)c(S(=O)(=O)NCc2ccc3c(c2)CCN3C(=O)c2cccc(C)c2)c1,8%,-26%,2.6µM*,2.6µM*,x,u
Cn1c(=O)n(Cc2ccc(F)cc2)c(=O)c2c1nc1n2CCCN1Cc1ccccc1,8%,-1%,23µM*,u,u,2%
O=C(Nc1cccc(NC(=O)c2nccc3ccccc23)c1)c1ccco1,6%,-40%,10µM*,u,3,4%
COc1cc(C=O)ccc1OCC(=O)Nc1cccc(S(=O)(=O)N(C)c2ccccc2)c1,x,-19%,12µM*,u,-8,-8%
O=[N+]([O-])c1ccc2nonc2c1Nc1ccccc1,5%,7%,-6%,7%,-2,-5%
O=C(NNC(=O)c1ccccc1F)c1cccc(S(=O)(=O)N2CCc3ccccc32)c1,0%,-18%,10µM*,18µM*,39,u
[C-]#[N+]/C(C#N)=C\c1cc(C(C)(C)C)c(O)c(C(C)(C)C)c1,12%,x,x,x,x,x
O=C1C=CC(=O)N1c1ccc2c(c1)C(NC(=O)C(F)(F)F)c1ccccc1-2 (stereo unspecified),x,-49%,1.8µM*,1.3µM*,-81*,u
CC1(C(=O)Nc2cccc3ncccc23)CCN1C(=O)CCc1ccccc1 (stereo unspecified),x,-3%,u,u,33,0%
COc1ccc(-c2nnc(C3CCN(S(=O)(=O)c4ccc(C)c(C)c4)CC3)o2)cc1,1%,-2%,26µM*,u,x,-23%
CNC(=O)C1CCC(=O)N1Cc1c[nH]c2ccccc12 (stereo unspecified),x,1%,10%,6%,9,-2%
COc1ccccc1-c1nnc(C2CCN(C(=O)c3cccc(Cl)c3)CC2)o1,6%,-31%,16µM*,u,x,u
COc1ccc(-c2csc(NC(=O)CSc3nnnn3C)n2)cc1OC,x,-17%,-22%,-21%,-22,-8%
c1ccc(Cc2nn3c(Cn4nnc5ccccc54)nnc3s2)cc1,2%,-3%,-25%,u,-5,u
COc1ccc(NC(=O)CSc2nc3sc(C)cc3c(=O)n2C)cc1,x,-8%,-13%,14%,3,-1%
Cc1cc(OCC(=O)NCCc2c[nH]c3ccccc23)c2c(C)cc(=O)oc2c1,x,-29%,u,u,-90*,-3%
SMILES,TDP1 inh,HepG2 viability,TDP1 cell noCPT,TDP1 cell CPT,IL1B secr inh,TGFb inhibitor
Cc1nnc2c3ccccc3nc(N3CCN(c4cccc(Cl)c4)CC3)n12,6%,-32%,12µM*,13µM*,x,u
COc1ccc(-n2nc([N+](=O)[O-])c(=NCc3ccco3)n2O)cc1,-8%,-9%,-24%,7%,1,-3%
COc1ccc(-n2nc([N+](=O)[O-])c(=NCCc3ccc(Cl)cc3)n2O)cc1,6%,-22%,u,u,-28,-12%
COC(=O)[C@H](C)NC(=O)C/C=C\[C@@H](C)CO,8%[21 µM],x,x,x,x,x
COc1ccc(CCNC(=O)Nc2nc(C(N)CCc3ccccc3)cs2)cc1OC (stereo unspecified),x,-64%,u,u,u,u
CC1(C(=O)NS(=O)(=O)C2CC2)CCCN(C(=O)c2cccc(OC(F)(F)F)c2)C1 (stereo unspecified),x,9%,3.7µM*,u,-64*,19%
c1ccc2c(c1)ncn2Cc1nnc2sc(-c3ccc4c(c3)OCO4)nn12,2%,-3%,15µM*,u,34,-5%
O=C(O)CCn1cc(/C=C/C(=O)c2ccc(Cl)cc2)c(-c2ccc(Br)cc2)n1,5%,16µM*,23µM*,16µM*,-93*,u
O=C(CSc1nc2c(oc3ccccc32)c(=O)[nH]1)Nc1cccc(Cl)c1,-6%,-62%,-29%,u,x,11µM*
